Assay outcomes deposited in PubChem BioAssay by several laboratories.
CHT block: human CHT choline transport inhibition; B-score at 10 µM; 310,000 tested, 0.86% active; Q9GZV3; CHT-expressing cells, membrane potential dye, choline response; active compounds read low;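 active means B-score over 3 SD under the library average, and starting fluorescence ratio not unusually high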;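 further: choline stimulus applied at its EC90 after an EC20 pre-addition; B-score computed on integrated fluorescence ratio after choline addition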
ANO1 block: blocks the mouse calcium-activated chloride channel TMEM16A; HEK293 TMEM16A/YFP iodide influx fluorescence, ionomycin; Q8BHY3; AID 588511; normalized B-score (activity score, 25-100; higher = stronger inhibition) at 10 µM; 310,000 tested, 1.2% active;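 active means ratio plate-corrected score three or more library SD toward inhibition, starting fluorescence score within five deviations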;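 further: score derived from kinetic fluorescence span divided by baseline fluorescence per well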
PKA-R2B act: PKA-R2B complex activation; PKA-R2B holoenzyme dissociation, Cy5-IP20 fluorescence polarization; R2B truncated from residue 108, S112A mutant; 0% DMSO only, 100% 113 µM cGMP; 340,000 tested, 0.079% active; activation, % at 11.4 µM; P22694+P31323; AID 504700;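 active means activation above a cutoff set at the mean over all compounds plus 3 SD, cut at about 18% in these data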;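 further: higher means more holoenzyme dissociation and a rise in polarization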
CHT PAM: allosteric activators of human choline transporter CHT | Q9GZV3 | CHT-expressing cells, membrane potential dye, choline EC20; active compounds read high; LV-AA mutant CHT in HEK293 cells | B-score at 10 µM | 310,000 tested, 0.49% active | AID 488977;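 active means initial fluorescence not abnormally high and integrated response B-score, plate-corrected, over 3 SD above library mean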
PKA-R1A activ: PKA-R1A complex activation; P00514+P68181; PKA-R1A dissociation, Cy5-IP20 fluorescence polarization; scaled: DMSO 0%, 113 µM cGMP 100%; 340,000 tested, 0.083% active; AID 504707; activation, % at 11.4 µM;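 active means percent activation above the mean of all tested compounds plus 3 SD, cut at about 19% in these data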;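 further: higher means more PKAc released from R1A so a rise in polarization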
ANO1 activ: mouse TMEM16A channel activation, primary screen | Q8BHY3 | HEK293 TMEM16A/YFP-H148Q/I152L, iodide quench fluorescence; active compounds read low | B-score at 10 µM | 340,000 tested, 0.3% active | AID 623877;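 active means fluorescence-ratio B-score plate-corrected deviation score at least 3 library SD below zero, with starting fluorescence score within 5 deviations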;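 further: channel opened by trigger with iodide after compound preincubation; score built on the fluorescence ratio of max minus min over baseline; more negative score means more quench and so TMEM16A activation or potentiation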
CHT inh conf: confirmation of human choline transporter CHT inhibitors; CHT-expressing cells, choline membrane potential dye; LV-to-AA substituted CHT, HEK293 cells; shares compounds with CHT block; 2,400 tested, 70% active; AID 493221; CHT activity remaining % of control (active compounds read low), % at 10 µM;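 active means choline transporter activity left, mean of duplicates at 10 µM, below buffer-only control mean minus 3 SD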;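 further: depolarization triggered by choline at its EC90 following an EC20 pre-addition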
HEK293 CHT ctr: activity in parental HEK293 cells lacking CHT; membrane potential dye, choline response; active = decrease or increase beyond buffer ±3SD; membrane potential ratio readout (active if shifted either direction beyond buffer ±3SD; no single direction) at 10 µM; AID 493222; shares compounds with CHT block; 2,400 tested, 4% active;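 further: parental cells lack the transporter so any hit is non-specific; ratio is peak minus trough fluorescence over baseline after EC90 choline challenge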
Of the large screens only hits and unclear results are named; the others gave an inactive call (follow-up assays come after a bar, where shown). Sampled rows, rich in hits. Any-hit rate of the full collection: about 2.5%.

O=C1NC(=S)S/C1=C\c1coc2ccccc2c1=O	CHT block -8.4 | CHT inh conf 55% | HEK293 CHT ctr inactive
Cc1cccc(NC(=O)c2ccc(Cl)c(S(=O)(=O)N3CCCCC3)c2)n1	none
CCOC(=O)c1cc2c(=O)n3ccccc3nc2n(CCCOC)c1=NC(=O)c1ccncc1	none
Cc1cccc(C(=O)NCC(=O)N2CCN(S(=O)(=O)c3ccc4c(c3)OCCO4)CC2)c1	none (no result: CHT block, ANO1 block, CHT PAM)
O=C(CNS(=O)(=O)c1ccc(Br)s1)N1CCN(c2ccc(F)cc2)CC1	none
COc1ncnc2c1ncn2CCCNCc1ccc(C)o1	none (no result: CHT block, ANO1 block, CHT PAM, ANO1 activ)
CCOC(=O)c1cnc2c(C(F)(F)F)cccc2c1N1CCN(C)CC1	CHT block -10 | CHT inh conf 30% | HEK293 CHT ctr 3.3
CC(C#N)N1CCN(S(=O)(=O)c2ccc3c(c2)CCC3)CC1 (centres undefined)	none (no result: CHT block, ANO1 block, CHT PAM)
CCc1cc2c(-c3ccccc3)cc(=O)oc2cc1OC(C)C(=O)NCC1CCC(C(=O)O)CC1 (centres undefined)	none
Cn1c(=O)[nH]c(=O)c2c1nc(N1CCN(Cc3ccccc3)CC1)n2CCSc1ncccn1	none
CCCN1Cc2cccc(C(=O)NCc3ccccc3OC)c2C1=O	CHT block -5.3 | CHT inh conf 71% | HEK293 CHT ctr inactive
Cc1cc(=O)[nH]c(SCC(=O)c2ccc(C)c(C)c2)n1	CHT block -7.3 | CHT inh conf 64% | HEK293 CHT ctr inactive
CN1CCN(/N=C/c2nc(-c3ccc(Cl)cc3)n3ccccc23)CC1	none
CCOc1cc(CNc2ccc(Br)cc2)cc(Br)c1OCC(=O)NC(C)(C)C	none
Cc1cc(C)c(C)c(S(=O)(=O)NC(C)C(=O)O)c1C (centres undefined)	none
CCOc1ccccc1N1CCN(C(=O)C(F)(F)F)CC1	CHT block -6.24 | CHT inh conf inactive | HEK293 CHT ctr inactive
Cn1c(/C=C/c2cccc([N+](=O)[O-])c2)c([N+](=O)[O-])c(=O)n(C)c1=O	none
Cc1ccc(S(=O)(=O)Oc2ccccc2)cc1	none (no result: CHT block, ANO1 block, CHT PAM)
Cn1c(-c2ccc(F)cc2)cnc1NCc1ccccc1	CHT block -5 (no result: ANO1 activ) | CHT inh conf inactive | HEK293 CHT ctr inactive
CC(=O)/C(=N\Nc1ccccc1)Sc1nncn1C	none
CC(=O)Nc1ccc(S(=O)(=O)Nc2nc3ccccc3nc2Nc2ccc(N)cc2)cc1	CHT block -5.1 | CHT inh conf 67% | HEK293 CHT ctr inactive
O=C(O)Cn1c(=O)c(F)cn(C2CCCO2)c1=O (centres undefined)	none
COc1cccc(N2CCN(C(=O)C3CCCN(c4ncnc5c4nc4n5CCCCC4)C3)CC2)c1 (centres undefined)	CHT block -5.7 | CHT inh conf 38% | HEK293 CHT ctr inactive
CC(=O)N/N=C/c1c(C)[nH]n(-c2ccccc2)c1=O	CHT block -5.8 | CHT inh conf inactive | HEK293 CHT ctr inactive
CC(C)CN1CCNC(=O)C1CC(=O)NCCc1ccc(C(F)(F)F)cc1 (centres undefined)	CHT block -4.9 | CHT inh conf inactive | HEK293 CHT ctr inactive
CC(=O)N1c2ccc(S(=O)(=O)NCC3CCC(C(=O)N4CCCC(C)C4)CC3)cc2CC1C (centres undefined)	none
CCC(C(=O)Nc1cc(C)cc(C)n1)c1ccccc1 (centres undefined)	none (no result: PKA-R2B act, PKA-R1A activ)
Cn1c(-c2ccccc2)cnc1SCc1nc2ccccc2c(=O)[nH]1	CHT block -5.3 | CHT inh conf 60% | HEK293 CHT ctr inactive
O=C1CC(c2ccco2)CC(O)=C1C=Nc1cc(Cl)ccc1O (centres undefined)	none
CCOC(=O)N1CCN(C(=O)C2CCCN(c3ncnc4c3nc3n4CCCCC3)C2)CC1 (centres undefined)	CHT block -9.3 | CHT inh conf 11% | HEK293 CHT ctr inactive
CN1CCN(c2ccc(Cl)cc2NC(=O)c2ccc(=O)n(C)n2)CC1	CHT block -5.55 | CHT inh conf 56.0% | HEK293 CHT ctr 5.27
S=c1nc(-c2ccco2)[nH][nH]1	CHT block -5.4 | CHT inh conf 48% | HEK293 CHT ctr inactive
COc1ccc(C2CC(c3ccc(Br)cc3)=NN2C(=O)CN2CCCC2)cc1 (centres undefined)	CHT block -7.1 | CHT inh conf 56% | HEK293 CHT ctr inactive
O=C(CN(c1ccccc1)S(=O)(=O)c1ccc(F)cc1)NC1CCS(=O)(=O)C1 (centres undefined)	none
O=C1CC(c2ccco2)CC(O)=C1C=Nc1ccccc1-c1ccccc1 (centres undefined)	CHT block -5.6 | CHT inh conf inactive | HEK293 CHT ctr inactive
COc1ccc(S(=O)(=O)N2CCC(C(=O)NC(c3nc4ccccc4[nH]3)C(C)C)CC2)cc1 (centres undefined)	none (no result: CHT block, ANO1 block, CHT PAM)
Cn1nc(-c2ccccc2)c2nc3ccccc3nc21	CHT block -6.3 | CHT inh conf inactive | HEK293 CHT ctr -9.9
CC(C)c1ccc(NC(=O)CSc2nc(=O)n(CCCN3CCOCC3)c3c2CCC3)cc1	CHT block -4.9 | CHT inh conf 38% | HEK293 CHT ctr inactive
O=C(NCCn1cccn1)c1ccc(OC2CCN(C(=O)C3CC3)CC2)cc1	CHT block -11 | CHT inh conf inactive | HEK293 CHT ctr inactive
Cc1ccc(NC(=O)C2C3C=CC(O3)C2C(=O)O)c(C)c1 (centres undefined)	none
COC(=O)c1ccc(C(=O)N2CCCC(Nc3ccc(C(C)C)cc3)C2)nc1 (centres undefined)	CHT block -5.2 | CHT inh conf 58% | HEK293 CHT ctr inactive
Cc1c(OC(C)C(=O)NCC(O)c2ccccc2)ccc2c3c(c(=O)oc12)CCC3 (centres undefined)	none
CC(N)=Nc1ccc([N+](=O)[O-])cc1	none
O=C(CCCCCCN1C(=O)c2ccccc2C1=O)N1CCC(c2ccccc2)C1 (centres undefined)	CHT block -6.1 | CHT inh conf inactive | HEK293 CHT ctr inactive
